Sampled rows, rich in hits. Any-hit rate of the full collection: about 11%.
HEK293 tox: kills HEK 293 cells | HEK 293 viability, ATP luminescence (CellTiter-Glo), 48-72 h | Potency, µM (series often up to 115 µM), hits mostly inhibitors | 94,000 tested, 6.6% active; also: nearly all actives have a fitted effect of over 60% in size
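Viability of HEK 293 cells, plated at 250 cells/well, was judged by cellular ATP after compound treatment for 48 or 72 hr. Luminescence was imaged 10 min after CellTiter-Glo addition at room temperature.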
NPR1 antag: antagonists of human natriuretic peptide receptor Npr1. 76,000 tested, 1.6% active. P16066. HEK293 hNpr1 GloSensor cGMP, ANP-stimulated luminescence. Potency, µM (doses to about 46.3 µM), most hits filed as inhibitors; calls by dose curve; also: nearly all actives have a fitted effect of over 60% in size
Target sequence (P16066 whole entry, looked up): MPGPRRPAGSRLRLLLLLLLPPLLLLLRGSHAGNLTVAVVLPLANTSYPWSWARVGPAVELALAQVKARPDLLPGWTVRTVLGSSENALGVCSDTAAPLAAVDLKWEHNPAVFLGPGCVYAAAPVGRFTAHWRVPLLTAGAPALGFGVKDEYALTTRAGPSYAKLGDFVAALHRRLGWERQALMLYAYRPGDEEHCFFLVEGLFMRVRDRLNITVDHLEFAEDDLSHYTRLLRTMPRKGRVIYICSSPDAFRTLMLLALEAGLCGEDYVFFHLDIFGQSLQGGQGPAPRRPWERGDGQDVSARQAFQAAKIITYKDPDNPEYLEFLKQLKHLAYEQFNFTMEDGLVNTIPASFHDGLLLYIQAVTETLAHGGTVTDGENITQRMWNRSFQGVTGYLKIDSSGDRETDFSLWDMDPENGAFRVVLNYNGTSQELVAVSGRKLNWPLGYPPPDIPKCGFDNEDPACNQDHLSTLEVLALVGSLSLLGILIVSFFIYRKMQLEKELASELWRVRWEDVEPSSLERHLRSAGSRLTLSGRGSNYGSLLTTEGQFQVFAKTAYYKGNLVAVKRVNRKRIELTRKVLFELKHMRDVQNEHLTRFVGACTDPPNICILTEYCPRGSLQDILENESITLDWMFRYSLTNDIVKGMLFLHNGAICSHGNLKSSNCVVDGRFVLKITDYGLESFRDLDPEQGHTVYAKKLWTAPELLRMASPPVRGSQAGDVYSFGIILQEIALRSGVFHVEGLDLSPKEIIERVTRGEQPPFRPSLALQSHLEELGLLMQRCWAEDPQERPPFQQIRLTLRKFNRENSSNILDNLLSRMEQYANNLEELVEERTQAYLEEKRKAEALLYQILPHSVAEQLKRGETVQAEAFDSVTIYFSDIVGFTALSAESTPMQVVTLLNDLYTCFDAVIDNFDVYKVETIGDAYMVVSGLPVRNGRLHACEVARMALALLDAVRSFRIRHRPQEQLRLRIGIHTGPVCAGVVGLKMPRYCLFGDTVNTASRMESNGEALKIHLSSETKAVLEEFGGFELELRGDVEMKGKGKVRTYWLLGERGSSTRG
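HEK293 cells stably expressing human Npr1 and cGMP GloSensor pGS-40F, loaded 2 h with 2% GloSensor reagent, given compound 30 min at room temperature. Luminescence read before and 20 min after 0.1 nM hNppA.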
NIH3T3 tox: kills NIH 3T3 cells | AID 1345082 | 94,000 tested, 4.3% active | NIH 3T3 viability, CellTiter-Glo ATP luminescence, 48-72 h | Potency, µM (highest dose often 96.7 µM), hits mostly inhibitors; also: nearly all actives have a fitted effect of over 55% in size
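First NIH 3T3 cells are plated at 400 cells/well; next compound is pinned in; then plates incubate 48 or 72 hr at 37 °C; finally CellTiter-Glo is added and luminescence read after 10 min.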
FLuc inh: inhibitors of firefly (Photinus pyralis) luciferase | P08659 | purified P. pyralis luciferase, luminescence, biochemical | Potency, µM (doses to about 115 µM), most hits filed as inhibitors | 76,000 tested, 2.5% active | AID 1347043; also: nearly all actives have a fitted effect of over 65% in size
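FLuc 10nM, D-luciferin 10uM, ATP 10uM, Mg acetate 10mM, Tris acetate pH 7.5, Tween/BSA; cpd qHTS; enzyme added last; CCD luminescence.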
Of the large screens only hits and unclear results are named; the others gave an inactive call. Unless noted, calls follow the shape of the dose curve; as a rule, active = well fitted curve in the direction sought with a large enough effect; inconclusive = small, poorly fitted or top-dose-only effect, or another doubt; inactive = no such curve, though single readings can be large; an effect the other way counts as inactive or inconclusive.

COc1ccc(-c2cc(-c3ccncc3)c3cncn3c2)cc1OC	HEK293 tox inconclusive, NIH3T3 tox 25µM
CCn1cnnc1-c1nn(C)c2c1CN(C(=O)Cc1c[nH]c3ccccc13)CC2	none
COCCNC(=O)CN1CN(c2ccccc2)C2(CCN(C(=O)C3CCCCC3)CC2)C1=O	none
CN1C(=O)C2(CCN(Cc3ccc(C(F)(F)F)cc3)C2)c2ccccc21 (stereo not drawn)	HEK293 tox inconclusive
O=C(NCC1CCCCC1)c1cn2cc(-c3ccc(C(F)(F)F)cc3)sc2n1	HEK293 tox inconclusive (no result: NPR1 antag, FLuc inh)
O=C(NCCC1=CCCCC1)c1ccc(Cn2ccn3nc4c(c3c2=O)CCCC4)cc1	HEK293 tox 40µM, NIH3T3 tox inconclusive
O=[S+]([O-])(c1cccs1)N1CCCC2(CC(Cc3ccccc3)=NO2)C1 (stereo not drawn)	HEK293 tox inconclusive
COCCNc1ncc(-c2cccc(O)c2)c2c1OCC2	FLuc inh 28µM
Cc1nn(-c2ccccc2)c2c1C(C1CC1)N(C1CCN([S+](=O)([O-])c3c(C)noc3C)C1)C2=O (stereo not drawn)	HEK293 tox inconclusive (no result: NPR1 antag, FLuc inh)
O=C(NCc1ccco1)N1CCc2nc3cc(-c4ccccc4Cl)[nH]n3c(=O)c2C1	HEK293 tox inconclusive, NIH3T3 tox inconclusive, FLuc inh 14.1µM
COCC1CN(C(C)=O)CC12CCN(C(=O)Cc1cccc(F)c1)CC2 (stereo not drawn)	none
COc1cccc(Nc2cccc(CN3CCCC(C)(NC(C)=O)C3)c2)c1 (stereo not drawn)	HEK293 tox inconclusive, NIH3T3 tox inconclusive
O=C(NCC1CC1)c1ccc2c(c1)OCCN(c1ccccc1)C2	HEK293 tox 11µM, NIH3T3 tox inconclusive
COc1ccc(-c2cc(N3CCOCC3=O)c3cncn3c2)cc1OC	NIH3T3 tox inconclusive
CC(C)c1ccc(CC(=O)N2CCCc3ncc(C(=O)NCc4ccccc4)cc32)cc1	HEK293 tox 89.1µM, NIH3T3 tox 89.1µM
COCCN1Cc2nc(Nc3ccc(F)c(Cl)c3)ccc2OCC1=O	HEK293 tox 100µM, NIH3T3 tox inconclusive
Cc1nc2cccnc2n1CC1CCCN(S(=O)(=O)c2ccc3c(c2)CCCC3)C1 (stereo not drawn)	HEK293 tox inconclusive, NPR1 antag inconclusive, NIH3T3 tox inconclusive
O=[S+]([O-])(c1cccs1)N1CCC2(CC1)CC(Cc1ccccc1)=NO2	HEK293 tox 45µM, NIH3T3 tox inconclusive
Cc1cc2nc(CO[C@H]3CN(C)C[C@H]3F)[nH]c2cc1C	none
Cc1ccc(CN2CCn3c(nn(-c4ccc([N+](=O)[O-])cc4)c3=O)C2)cc1	HEK293 tox 44.7µM, NPR1 antag inconclusive, NIH3T3 tox inconclusive
O[C@H]1[C@H](NCc2ccccc2)[C@H]2CO[C@H](O2)[C@@H]1Sc1ccccc1	HEK293 tox inconclusive
COc1ccc(F)cc1-c1ccc(CN2CCCCC2C(=O)NCc2cccs2)cc1 (stereo not drawn)	HEK293 tox inconclusive, NIH3T3 tox 12.6µM (no result: NPR1 antag, FLuc inh)
COc1ccccc1CN1CCc2nc(C(=O)Nc3nc(C)cs3)oc2CC1	HEK293 tox inconclusive, NIH3T3 tox inconclusive, FLuc inh 25µM
Cc1ccc(-c2ccc3nnc(CNC(=O)c4ccc(F)cc4)n3n2)cc1	HEK293 tox inconclusive
CCOC(=O)C1=C(C)N=C2SC=C(CC(=O)N3CCC(C)CC3)N2C1c1ccccc1F (stereo not drawn)	HEK293 tox 40µM, NIH3T3 tox inconclusive
COc1ccc(Cl)cc1-c1ccc2c(c1)C(=O)N1CCN(C(=O)[C@@H](O)c3ccccc3)C[C@H]1C(=O)N2	HEK293 tox inconclusive, NIH3T3 tox inconclusive
CS(=O)(=O)c1ccc(CN2CCC[C@H]2c2nc(-c3ccnc(N4CCOCC4)c3)no2)cc1	none
O=C(Cc1ccc2c(c1)OCO2)N1CCOCC2(CN(Cc3ccccc3)C2)C1	HEK293 tox inconclusive, NIH3T3 tox inconclusive
Cc1ccccc1-c1ccc2c(n1)CN(CCOc1ccccc1)C(=O)CO2	HEK293 tox inconclusive, NIH3T3 tox inconclusive
c1ccc(-c2ccnc(NCC3OCCc4ccccc43)n2)nc1 (stereo not drawn)	HEK293 tox 40µM, NIH3T3 tox inconclusive, FLuc inh 45µM
N[C@H](C(=O)N1CCC2(CC1)C(=O)NCN2C(=O)c1ccc(Cl)cc1)c1ccccc1	none (no result: NPR1 antag, FLuc inh)
COCCc1nc(-c2cnc(C3CC3)nc2)n(-c2ccc(F)cc2F)n1	HEK293 tox inconclusive, NIH3T3 tox 89.1µM
CC(C)(C)C(Cn1ccnc1)NC(=O)c1cc(COc2ccc3c(c2)CCCC3)on1 (stereo not drawn)	HEK293 tox 25.1µM, NIH3T3 tox 20µM, FLuc inh inconclusive
Cc1ccc(CC(=O)N2CCN(C(=O)c3nnn4c3COC(c3ccccc3)C4)CC2)cc1 (stereo not drawn)	none
Cc1ccc(C2Cn3nnc(C(=O)N4CCC(C(=O)Nc5ccc(F)c(F)c5)CC4)c3CO2)cc1 (stereo not drawn)	HEK293 tox inconclusive, FLuc inh 40µM
COCCCn1c(C)cnc1C1CCN(Cc2ccc(F)cc2F)C1 (stereo not drawn)	none
NC(=O)CN1C(=O)[C@@H]2CN(C(=O)c3ccc4c(c3)OCO4)CCN2C1=O	none
CCNC(=O)N[C@@H]1C=C[C@@H](c2c(C)nn(-c3ccc(C(C)(C)C)cc3)c2C)C1	HEK293 tox 35.5µM, NPR1 antag 31.6µM, NIH3T3 tox inconclusive, FLuc inh inconclusive
Cc1nn(-c2ccccc2)c2c1C(C)N(CC1CN(C(=O)c3ccc(Cl)nc3)C1)C2=O (stereo not drawn)	NIH3T3 tox inconclusive (no result: NPR1 antag, FLuc inh)
CCOc1ccc(NC(=O)C2CC(=O)N(c3n[nH]c4cc(Br)ccc34)C2)cc1 (stereo not drawn)	none
CC(=O)Nc1cccc(-c2cnc3n[nH]c(-c4ccc5c(c4)OCO5)c3n2)c1	HEK293 tox 22µM, NIH3T3 tox 25µM, FLuc inh inconclusive
Cc1csc(NC(=O)c2nc3c(o2)CCN(Cc2c(F)cccc2F)CC3)n1	HEK293 tox inconclusive, NIH3T3 tox inconclusive, FLuc inh 28µM
CCN1C(=O)C2CC3(CCN(C(=O)c4ccc(Cn5cncn5)o4)CC3)CN2C1=O (stereo not drawn)	none
CCN1c2cc(C(=O)NCc3cccc(Cl)c3)ccc2C(=O)N2CCCCCC21 (stereo not drawn)	HEK293 tox inconclusive, NIH3T3 tox inconclusive
COc1ccc(Nc2cc3c(cn2)CN(CCc2ccccc2)CCN3)cn1	HEK293 tox 63.1µM, NIH3T3 tox 50.1µM
c1ccc(-c2nc3c(c(NCC4OCCc5ccccc54)n2)CCNC3)nc1 (stereo not drawn)	HEK293 tox inconclusive, NIH3T3 tox 40µM, FLuc inh inconclusive
COc1ccc(C(=O)NCC2(COc3ccccc3)C[C@@H](O)[C@@H](O)C2)cc1 (stereo partly drawn)	NIH3T3 tox 45µM
Cc1cccc(-c2nc(Cn3c(-c4ccc(F)cc4)nc(C)c(CCO)c3=O)c(C)o2)c1	none

Screening results from PubChem BioAssay.
